In PubChem BioAssay (NCATS):
Results filed as inconclusive are left out. A number with no mark means an inactive call. Active and inactive are the calls of the source. The call rests on the fitted dose curve; in most records, active means well fitted activation curve with a large enough effect; inconclusive means small, poorly fitted or top-dose-only effect; inactive means flat fitted curve, though single readings scatter.

target: Nuclear receptor subfamily 1 group I member 2 (Homo sapiens) (UniProt O75469); assay: Dual reporter qHTS for agonist of Pregnane X Receptor (hPXR) against the NCATS DSHEA and TCM libraries: Luminescence readout (AID 1920059); details: hPXR dual reporter cells, luciferase luminescence agonist; series mostly up to 40 µM; activation: at the top concentration; on activation: 0% is about no effect
Description: Assay Development and Screening Technology Laboratory (ADST)
National Center for Advancing Translational Sciences (NCATS), Rockville, MD
National Institute of Health (NIH), Bethesda, Maryland
Dietary Supplements and Natural Products have minor oversight of their safety and efficacy. We assembled a collection of Dietary Supplements and Natural Products (DSNP) as well as Traditional Chinese Medicinal (TCM) Plant extracts, which were screened against an in vitro panel of assays, including a liver cytochrome p450 enzyme panel, CAR/PXR signaling pathways, and P-gp transporter assays, to assess their activity. This pipeline facilitated the interrogation of Natural Product-Drug Interaction (NaPDI) through prominent metabolizing pathways. In addition, we compared the activity profiles of the DSNP/TCM substances with those of an approved drug collection. Many of the approved drugs have well-annotated mechanisms of action (MOA) while the MOAs for most of the DSNP and TCM samples remain unknown. Based on the premise that compounds with similar activity profiles tend to share similar targets or MOA, we clustered the library activity profiles to identify overlap with the NCATS Pharmaceutical Collection to predict the MOAs of the DSNP/TCM substances. Overall, we highlight four significant bioactivity profiles (measured by p-values) as examples of this prediction. To assess broad cytotoxicity, we employed screening against a HepG2 cell line. In addition, transporter-mediated drug interactions are utilized in the characterization of DDIs using a P-glycoprotein (P-gp) assays. To profile potential P-gp activity, a differential cell viability was measured against two cell lines: a parental KB-3-1 human cervical adenocarcinoma cell line and the drug-resistant subline KB-8-5-11 that overexpresses P-gp.
To this end, we profiled both collections for potential CAR and/or PXR activity, employing a previously published 1536-well qHTS assay.
[1] Lee TD, et al. A High-Throughput Screen of a Library of Therapeutics Identifies Cytotoxic Substrates of P-glycoprotein. Mol Pharmacol. Nov 2019;96(5):629-640. doi:10.1124/mol.119.115964
For PXR luciferase reporter gene assays, we used hPXR-LucHepG2cells provided by Dr. Taosheng Chen (Department of Chemical Biology and Therapeutics, St. Jude Children's Research Hospital). Cells were cultured in EMEM supplemented with 10% fetal bovine serum, 100U/mL penicillin and 100ug/mL streptomycin, and 500ug/mL of geneticin.
PROTOCOL TABLE (as described by Inglese J, Shamu CE and Guy RK. 2007)
SEQUENCE No. (e.g., 1, 2, 3, etc.); […] (e.g., Cells, Incubation, Reagent, etc.); VALUE; DESCRIPTION.
1; Cells; 5 uL; hPXR-LucHepG2; white solid-bottom Greiner plate.
2; Incubation; 5h; 37C, 95% humidity, 5% CO2
3; Compounds and control; 23 nL; Kalypsis pintool (Wako USA).
4; Reagent; 1uL; rifampicin (RIF) in the antagonist mode.
6; Reagent; 1 uL; CellTiter-Fluor detection reagent.
7; Incubation; 1 hr; 37C, 5% CO2.
8; Read; Fluorescence; ViewLux plate reader.
9; Reagent; 4 uL; ONE-Glo Luciferase detection reagent.
10; Incubation; 30 min; room temperature.
11; Read; Luminescence; ViewLux plate reader.
NOTES (numbers refer to Sequence numbers above)
1. Briefly, 5uL of hPXR-LucHepG2 cells in phenol red-free DMEM containing 5% charcoal-stripped FBS, 1 mM sodium pyruvate (Invitrogen), 2 mM L-glutamine (Invitrogen), and 100 U/mL penicillin and 100ug/mL streptomycin were dispensed using a BioRAPTR FRD at 4 x 10^5cells/mL (2000cells/well) in tissue culture-treated 1536-well white assay plates (GreinerBio-One).
2. Plates were incubated for 5h at 37C, 95% humidity, and 5% CO2 to allow for cell attachment.
3. Compounds (final concentration for most substances ranged from 15.6 nM to 45.9uM), positive control rifampicin (RIF; final concentration range of 2.8 nM to 92uM for the agonist mode), and cytotoxicity control tetraoctyl ammonium bromide (final concentration of 92uM) were transferred (23 nL) via pintool (Wako Automation).
4-5. […]
Potency means the concentration at half of the fitted maximal effect.

Chain of Nuclear receptor subfamily 1 group I member 2 (Homo sapiens) (O75469 whole entry, looked up): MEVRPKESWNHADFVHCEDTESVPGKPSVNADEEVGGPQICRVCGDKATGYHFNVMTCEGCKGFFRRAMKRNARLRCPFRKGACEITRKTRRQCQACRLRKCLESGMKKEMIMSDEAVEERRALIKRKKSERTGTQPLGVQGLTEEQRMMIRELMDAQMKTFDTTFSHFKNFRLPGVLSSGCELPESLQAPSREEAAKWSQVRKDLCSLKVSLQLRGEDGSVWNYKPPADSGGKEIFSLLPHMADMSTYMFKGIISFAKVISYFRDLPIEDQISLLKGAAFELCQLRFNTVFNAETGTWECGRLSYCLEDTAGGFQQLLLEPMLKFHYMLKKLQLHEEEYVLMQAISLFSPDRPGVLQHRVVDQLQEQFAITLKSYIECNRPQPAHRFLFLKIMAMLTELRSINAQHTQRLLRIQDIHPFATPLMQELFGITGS

| Compound | activation | Potency |
| --- | --- | --- |
| CC/C=C\C/C=C\C/C=C\CCCCCCCC(=O)O | 13.5% |  |
| CC/C=C\C/C=C\C/C=C\C/C=C\C/C=C\CCCC(=O)O | 7.76% |  |
| CCCCCCCCCCCC(=O)OCC(O)CO (centres undefined) | 1.16% |  |
| COC1=C(OC)C(=O)C(C/C=C(\C)CC/C=C(\C)CC/C=C(\C)CC/C=C(\C)CC/C=C(\C)CC/C=C(\C)CC/C=C(\C)CC/C=C(\C)CC/C=C(\C)CCC=C(C)C)=C(C)C1=O | -1.49% |  |
| CC1=CCC2CC1C2(C)C (centres undefined) | 9.14% |  |
| CCCCC/C=C\C/C=C\C/C=C\CCCCC(=O)O | -11.8% [at 5 µM] |  |
| CC/C=C\C/C=C\C/C=C\C/C=C\C/C=C\C/C=C\CCC(=O)O | 16.5% |  |
| Oc1ccc(/C=C/c2cc(O)cc(O)c2)cc1 |  | 31.6 µM (active) |
| Cc1ncc(C[n+]2csc(CCO)c2C)c(N)n1 | 2.73% |  |
| C=C1CC[C@H](O)C/C1=C\C=C1/CCC[C@]2(C)[C@@H]([C@H](C)CCCC(C)C)CC[C@@H]12 |  | 31.6 µM (active) |
| Oc1cccc(O)c1O | -3.55% |  |
| CC(C)=CCC/C(C)=C/C=C/C(C)=C/C=C/C(C)=C/C=C/C=C(C)/C=C/C=C(C)/C=C/C=C(\C)CCC=C(C)C | 8.92% |  |
| O=C(O)/C=C/c1ccccc1 | -12.2% [at 68.2 µM] |  |
| CC[C@H](CC[C@@H](C)[C@H]1CC[C@H]2[C@@H]3CC=C4C[C@@H](O)CC[C@]4(C)[C@H]3CC[C@]12C)C(C)C | 11.6% |  |
